# According to ChEMBL document CHEMBL3988442, “University of Dundee, Small-Polar-MMV Screening Library” (2021):
# Hit rate of the full screen: of about 53,000 compounds, about 900 (1.7%) showed an effect of 50% or more. Many of the other results were omitted from the sample, so strong results are more common in it than they were.
# System: Mycobacterium tuberculosis
# Assay: Cornell - Phenotypic assay to identify agents that inhibit growth of Mycobacterium tuberculosis
# Type: functional
# Set-up: scale not given: direction of the effect not stated beside the values
# Conditions: 10 mM as filed; unlikely as a test dose
row,Structure (SMILES),Percent Effect [%]
1,N#Cc1cccc(NC2CC(=O)N(CCCc3ccccc3)C2)n1 (stereo not drawn),2.519
2,O=C(c1cnco1)N1CCC(Cc2ccc3ncccc3c2)CC1,9.774
3,O=C(NCC1CCCO1)Nc1nnc(C(F)(F)F)s1 (stereo not drawn),1.87
4,O=C(O)C(F)(F)F.O=C(O)C(F)(F)F.c1cnn(CCCO[C@@H]2CC[C@H]3[C@H]2OCCN3CC2CCOCC2)c1,-30.39
5,Cc1cccc(OC2CCN(c3ccc(C#N)cn3)CC2)n1,4.434
6,CC(=O)N1CCC(c2n[nH]cc2-c2ccnc(N)c2)C1 (stereo not drawn),-32.92
7,CN(Cc1nnc(C2CC2)n1C)C1CCN(Cc2ccc(F)cc2)C1 (stereo not drawn),10.51
8,CN1C[C@@H](C(=O)NC2CC2)[C@@]2(COc3ccc(F)cc3C2=O)C1,-27.17
9,COC(=O)C(c1cc(F)ccc1F)N(C)C(=O)c1ccccn1 (stereo not drawn),0.1474
10,CC(Nc1ncnc2c1CCNC2)c1ccc(C(C)(C)C)cc1 (stereo not drawn),24.62
11,Cc1cc(=O)[nH]c(-n2nc(-c3cccs3)cc2N)n1,98.99
12,O=C(O)c1cc(/C=C/c2cccc3ccccc23)ncn1,65.34
13,CSCC(=O)Nc1nccn1Cc1ccc(Br)cc1,106.3
14,CC(=O)Nc1cc(-c2cccc(F)c2F)n[nH]1,22.81
15,COc1cccc(CC(C)NC(=O)NC(C)C)c1 (stereo not drawn),44.88
16,Cc1cc(CNc2cc(Cl)ccc2OCCS(C)(=O)=O)no1,-0.6634
17,CN1CCOC(CNCc2coc(-c3cccc(Cl)c3)n2)C1 (stereo not drawn),12.33
18,O=C(CCc1nnc(-c2ccsc2)o1)NCC1CCN(C2CC2)C1 (stereo not drawn),-9.076
19,Cc1cc(-c2cnc(N3CCCC3)nc2C(C)C)on1,-0.9341
20,Cc1ccc(C(=O)N2C[C@H]3CCC[C@@]3(COc3ccccn3)C2)nc1.O=C(O)C(F)(F)F.O=C(O)C(F)(F)F,19.03
21,CC(C)(C)n1ncc2c(=O)[nH]c(NC3CC=CC3)nc21,82.93
22,CN(C)CC1(O)CCN(C(=O)Cc2ccc(Cl)c(Cl)c2)C1 (stereo not drawn),-11.99
23,CS(=O)(=O)N1CCC2(CC1)CN(CC1CCOC1)c1ccccc12.O=C(O)C(F)(F)F (stereo not drawn),24.53
24,O=C(c1cc(F)ccc1O)N1CCN(C2CCOCC2)CC1,23.2
25,Cc1nonc1OCCNC(=O)COc1ccc(F)cc1F,26.66
26,Cc1cc(NC(=O)CN2CCN(C3CCCC3)C(=O)C2)nn1C,12.31
27,O=C(CNc1ccc(OC2CCOC2)cc1)NCc1cccs1 (stereo not drawn),8.02
28,O=C(NCc1ccco1)[C@H]1COC[C@H]2CN(Cc3ccoc3)C[C@H]21.O=C(O)C(F)(F)F,-10.46
